# Assay results published in the supplement of paper PMC4466140.
# B1: unnamed (peptide)
# chain: TEVPIPRRPPPPQAA
# Target: ScBbc1
# Experiment: SPOT peptide array binding signal intensity (averaged, normalized) (arbitrary units (background-subtracted, floor 0; scale differs between SH3 domains)); higher = stronger binding of the SH3 domain to the peptide
# Outline: (§1)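 Binding signal refers to normalized, background-subtracted spot intensity averaged over replicates, expressed in arbitrary units that differ between domains. GST-fused SH3 domains from four yeast species were incubated at 10 μg/ml overnight at 4°C on cellulose membranes of synthetic 15-mer peptides with cysteines replaced by serines. Bound protein was detected with anti-GST antibody, an HRP anti-mouse secondary and luminol, and quantified with Genespotter.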
row,Binder,SPOT peptide array binding signal intensity
1,B1,≤ 0

# Target: ScBem1-D1
# Experiment: as above
# Outline: as §1
row,Binder,SPOT peptide array binding signal intensity
1,B1,≤ 0

# Target: ScBzz1-D1
# Experiment: as above
# Outline: as §1
row,Binder,SPOT peptide array binding signal intensity
1,B1,14

# Target: ScBzz1-D2
# Experiment: as above
# Outline: as §1
row,Binder,SPOT peptide array binding signal intensity
1,B1,12

# Target: ScCyk3
# Experiment: as above
# Outline: as §1
row,Binder,SPOT peptide array binding signal intensity
1,B1,≤ 0

# Target: ScFus1
# Experiment: as above
# Outline: as §1
row,Binder,SPOT peptide array binding signal intensity
1,B1,1

# Target: ScHof1
# Experiment: as above
# Outline: as §1
row,Binder,SPOT peptide array binding signal intensity
1,B1,≤ 0

# Target: ScHse1
# Experiment: as above
# Outline: as §1
row,Binder,SPOT peptide array binding signal intensity
1,B1,≤ 0

# Target: ScLsb1
# Experiment: as above
# Outline: as §1
row,Binder,SPOT peptide array binding signal intensity
1,B1,5

# Target: ScLsb2
# Experiment: as above
# Outline: as §1
row,Binder,SPOT peptide array binding signal intensity
1,B1,≤ 0

# Target: ScLsb3
# Experiment: as above
# Outline: as §1
row,Binder,SPOT peptide array binding signal intensity
1,B1,118

# Target: ScLsb4
# Experiment: as above
# Outline: as §1
row,Binder,SPOT peptide array binding signal intensity
1,B1,2

# Target: ScMyo3
# Experiment: as above
# Outline: as §1
row,Binder,SPOT peptide array binding signal intensity
1,B1,1370

# Target: ScMyo5
# Experiment: as above
# Outline: as §1
row,Binder,SPOT peptide array binding signal intensity
1,B1,569

# Target: ScNbp2
# Experiment: as above
# Outline: as §1
row,Binder,SPOT peptide array binding signal intensity
1,B1,12

# Target: ScPex13
# Experiment: as above
# Outline: as §1
row,Binder,SPOT peptide array binding signal intensity
1,B1,≤ 0

# Target: ScRvs167
# Experiment: as above
# Outline: as §1
row,Binder,SPOT peptide array binding signal intensity
1,B1,1.83

# Target: ScSho1
# Experiment: as above
# Outline: as §1
row,Binder,SPOT peptide array binding signal intensity
1,B1,≤ 0

# Target: ScSla1-D1-D2
# Experiment: as above
# Outline: as §1
row,Binder,SPOT peptide array binding signal intensity
1,B1,≤ 0

# Target: ScSla1-D3
# Experiment: as above
# Outline: as §1
row,Binder,SPOT peptide array binding signal intensity
1,B1,≤ 0

# Target: SpAbp1-D1
# Experiment: as above
# Outline: as §1
row,Binder,SPOT peptide array binding signal intensity
1,B1,≤ 0

# Target: SpBbc1
# Experiment: as above
# Outline: as §1
row,Binder,SPOT peptide array binding signal intensity
1,B1,1.25

# Target: SpBzz1-D1
# Experiment: as above
# Outline: as §1
row,Binder,SPOT peptide array binding signal intensity
1,B1,37

# Target: SpBzz1-D2
# Experiment: as above
# Outline: as §1
row,Binder,SPOT peptide array binding signal intensity
1,B1,0.25

# Target: SpCyk3
# Experiment: as above
# Outline: as §1
row,Binder,SPOT peptide array binding signal intensity
1,B1,≤ 0

# Target: SpHof1
# Experiment: as above
# Outline: as §1
row,Binder,SPOT peptide array binding signal intensity
1,B1,≤ 0

# Target: SpHof1-2
# Experiment: as above
# Outline: as §1
row,Binder,SPOT peptide array binding signal intensity
1,B1,≤ 0

# Target: SpHof1-3
# Experiment: as above
# Outline: as §1
row,Binder,SPOT peptide array binding signal intensity
1,B1,≤ 0

# Target: SpHse1
# Experiment: as above
# Outline: as §1
row,Binder,SPOT peptide array binding signal intensity
1,B1,8

# Target: SpLsb1
# Experiment: as above
# Outline: as §1
row,Binder,SPOT peptide array binding signal intensity
1,B1,1

# Target: SpLsb4
# Experiment: as above
# Outline: as §1
row,Binder,SPOT peptide array binding signal intensity
1,B1,90.5

# Target: SpMyo1
# Experiment: as above
# Outline: as §1
row,Binder,SPOT peptide array binding signal intensity
1,B1,1920

# Target: SpNbp2
# Experiment: as above
# Outline: as §1
row,Binder,SPOT peptide array binding signal intensity
1,B1,1

# Target: SpPex13
# Experiment: as above
# Outline: as §1
row,Binder,SPOT peptide array binding signal intensity
1,B1,≤ 0

# Target: SpRvs167
# Experiment: as above
# Outline: as §1
row,Binder,SPOT peptide array binding signal intensity
1,B1,≤ 0

# Target: SpSla1-D1-D2
# Experiment: as above
# Outline: as §1
row,Binder,SPOT peptide array binding signal intensity
1,B1,≤ 0

# Target: SpSla1-D3
# Experiment: as above
# Outline: as §1
row,Binder,SPOT peptide array binding signal intensity
1,B1,1
